Compound activity as filed in PubChem.
CYP2C9 activ: activators of human CYP2C9; AID 1024; recombinant CYP2C9, luciferin-H conversion, luminescence; active compounds read high; factor 1 = untreated enzyme, 0 = blocked; P11712; activation factor at 5 µM; 96,000 compounds, 1.4% hits;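 active means activation factor of 2 or more for CYP2C9 at a 5 µM dose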
Target sequence (P11712 whole entry, looked up): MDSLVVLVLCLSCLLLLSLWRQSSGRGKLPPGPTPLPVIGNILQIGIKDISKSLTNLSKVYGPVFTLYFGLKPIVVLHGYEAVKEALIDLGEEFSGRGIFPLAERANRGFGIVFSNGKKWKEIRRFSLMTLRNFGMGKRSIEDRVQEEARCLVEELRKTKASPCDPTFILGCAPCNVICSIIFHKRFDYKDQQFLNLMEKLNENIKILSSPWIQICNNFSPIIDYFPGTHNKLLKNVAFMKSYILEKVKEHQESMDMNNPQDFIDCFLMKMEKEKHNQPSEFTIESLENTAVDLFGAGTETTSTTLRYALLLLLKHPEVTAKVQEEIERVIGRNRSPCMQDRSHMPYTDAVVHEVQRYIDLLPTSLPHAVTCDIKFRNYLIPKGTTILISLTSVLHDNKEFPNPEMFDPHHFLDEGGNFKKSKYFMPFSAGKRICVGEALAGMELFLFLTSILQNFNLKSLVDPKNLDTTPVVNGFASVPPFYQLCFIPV
CYP2C19 inhib: human CYP2C19 inhibition; CYP2C19 Supersomes, luciferin-H EGE luminescence, 30 min; inhibition, % at 5 µM; 96,000 compounds, 21% hits;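 active means CYP2C19 inhibition above a set limit at 5 µM in the primary screen, cut at about 50% in these data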
PostGolgi ctrl: growth of the yeast control strain, post-Golgi counter-screen; efflux-deficient yeast background strain, growth absorbance A615, 16 h; 98,000 compounds, 5% hits; inhibition, % at 10 µM; AID 738
CYP2C9 inhib: blocks human cytochrome P450 2C9 | CYP2C9 Supersomes, luciferin-H conversion, luminescence | 96,000 compounds, 20% hits | P11712 | inhibition, % at 5 µM;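 active means blocking of liver enzyme CYP2C9 beyond about 50% at 5 µM, limit read from the data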
PostGolgi yeast: growth inhibition of a yeast mutant, post-Golgi transport screen; post-Golgi transport phenotypic cell assay; inhibition, % at 10 µM; 98,000 compounds, 0.9% hits;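 further: yeast cells grown in 1536-well plates; yeast grown about 18 h at 30C before absorbance read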
CYP2C19 act: cytochrome P450 2C19 (human) activation; P33261; AID 1025; 96,000 tested, under 10 active; activation factor at 5 µM; recombinant CYP2C19, luciferin-H EGE luminescence; active compounds read high; 0 = fully inhibited enzyme, 1 = untreated enzyme;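 active means activation factor of at least 2 at 5 µM in the primary screen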
Numbers stand for hits; i = inactive; nt = no result shown. Sampled rows, rich in hits. Any-hit rate of the full collection: about 32%. Unless noted, no stated cut-off is given here; in the data, active means inhibition above about 30%; inactive means the rest.

SMILES	CYP2C9 activ	CYP2C19 inhib	PostGolgi ctrl	CYP2C9 inhib	PostGolgi yeast	CYP2C19 act
Cc1nc2ccc(S(=O)(=O)NCC(=O)N3CCOCC3)cc2s1	i	i	i	i	i	i
Cc1ccc(C)c(N2CCN(C(=O)CCn3c(=S)[nH]c4cc5c(cc4c3=O)OCO5)CC2)c1	i	i	i	79	i	i
O=S(=O)(NCc1cc(-c2ccccc2)no1)c1ccc(Cl)cc1	i	78	i	i	i	i
COc1cccc(-c2noc(N)c2C#N)c1	i	i	i	i	i	i
CCCc1ncc(C(=O)c2ccc(OC)cc2)n1C	i	i	i	i	i	i
CCOc1cc(C)c(S(=O)(=O)NC2CCCCC2)cc1C	i	72	i	i	i	i
COC(=O)c1ccc(CN(Cc2ccc(C(=O)OC)o2)C(C)(C)C)o1	i	i	i	i	i	i
CC1CC(C)CN(CCCNC(=O)Cc2c(C(=O)O)[nH]c3ccccc23)C1 (stereo not drawn)	i	i	i	i	i	i
Cc1nc2ccc(NC(=O)Cn3cnc4c3c(=O)n(C)c(=O)n4C)cc2s1	i	i	nt	i	nt	i
O=C(O)CCCNc1cc(N2CCC3(CC2)OCCO3)c2noc3c2c1C(=O)c1ccccc1-3	i	i	i	61	i	i
CCn1nnc(NC(=O)C(C)Oc2ccc(Cl)cc2Cl)n1 (stereo not drawn)	i	i	i	i	i	i
O=C(CN(Cc1ccccc1)C(=O)c1cc2c(s1)CCC2)NCc1cccs1	i	i	35.0	75.3	i	i
O=C(CSc1nnc(-c2ccccn2)n1-c1ccc(Cl)cc1)Nc1ccc2c(c1)OCO2	i	i	i	i	i	i
N#C/C(=C\c1cn(CCOc2ccccc2)c2ccccc12)C(=O)NCc1ccco1	i	i	i	i	i	i
COc1ccc(-n2nc(C(=O)NCC(=O)NCc3ccco3)c3ccccc3c2=O)cc1	i	i	i	62	i	i
CC1S/C(=C(\C#N)C(=O)NCc2ccco2)N(c2ccc(F)cc2)C1=O (stereo not drawn)	i	i	i	i	i	i
NS(=O)(=O)c1ccc(Nc2nc(-c3ccc(O)cc3)cs2)cc1	i	i	i	86	i	i
CC(NC(=O)c1cc(-c2ccc3c(c2)OCO3)nc2ccccc12)C(C)(C)C (stereo not drawn)	i	i	i	55.8	i	i
COCCN(CC(=O)Nc1cccc(C)c1)S(=O)(=O)c1ccc(S(=O)(=O)N2CCCC2)cc1	i	i	i	61	i	i
Cc1ccc(-c2nnc(N3CCCCC3)c3ccccc23)cc1S(=O)(=O)N1CCN(C)CC1	i	i	i	58	i	i
CCc1cccc2c(C#N)cn(CC(=O)NCc3ccco3)c12	i	51	i	i	i	i
Cc1ccc(C(=O)C2CCN(CC(=O)Nc3ccc4c(c3)OCCO4)CC2)cc1	i	i	i	62	i	i
COc1ccc(N(C)S(=O)(=O)c2c(C)[nH]c(=O)[nH]c2=O)c(OC)c1	i	i	i	i	i	i
CCCSc1nnc(-c2cnn(-c3ccccc3)c2-n2cccc2)n1C	i	i	i	i	i	i
CCCc1cc(C(=O)OC)c(NC(=O)OCC)s1	i	i	i	i	i	i
SMILES	CYP2C9 activ	CYP2C19 inhib	PostGolgi ctrl	CYP2C9 inhib	PostGolgi yeast	CYP2C19 act
COC(=O)C1=C(N)Oc2cc(C)n(CCCn3ccnc3)c(=O)c2C1c1ccc(Cl)cc1 (stereo not drawn)	i	99	i	97	i	i
COCCn1c(SCC(=O)c2ccc(CNC(C)=O)o2)nc2ccccc2c1=O	i	i	i	i	i	i
c1ccc(-c2nnc(SCCC3OCCCO3)o2)cc1	i	i	i	i	i	i
COc1cccc(CN(C(=O)c2cc3ccccc3oc2=O)C2CC2)c1	2.4	79	i	i	i	i
COc1c(C)cc(S(=O)(=O)N2CCCC2)c(C)c1C	i	96	i	i	i	i
COc1ccc(N2C(=O)CC(n3c(CCCCO)nc4ccccc43)C2=O)cc1 (stereo not drawn)	i	i	i	i	i	i
c1ccc(Nc2cc(-c3ccccc3)nc3ncnn23)cc1	i	i	i	i	93	i
CCOC(=O)COc1c(C=O)cc(Br)cc1OC	2	56.5	i	i	i	i
COc1ccc(N(C(=O)COc2ccccc2)C2C=CS(=O)(=O)C2)cc1 (stereo not drawn)	i	i	i	i	i	i
Cc1nc2c(c(=O)n1CCC1=CCCCC1)c1nc3ccccc3nc1n2/N=C/c1ccccc1	i	i	i	i	i	i
COC(=O)C(Sc1nc(C)cc(C)c1C#N)c1ccccc1 (stereo not drawn)	i	54	i	i	i	i
O=C(NC1CCN(Cc2ccccc2)CC1)C1CCCN(S(=O)(=O)c2cccc3nonc23)C1 (stereo not drawn)	i	53.1	i	i	i	i
O=C(O)c1cc(-c2ccc3c(c2)OCO3)nc2ccccc12	i	i	nt	i	nt	i
COc1ccc(NC(=O)NCCN2C(=O)C3C4C=CC(C4)C3C2=O)cc1 (stereo not drawn)	i	i	i	i	i	i
O=C(c1cc2ccccc2oc1=O)N1CCCC1	i	i	i	i	i	i
O=C(Cc1ccccc1)N[C@H](c1ccccc1)P(=O)(O)CO	i	i	i	i	i	i
CCc1ccc(/C=C/C(=O)C2C(=O)c3ccccc3C2=O)cc1	i	i	i	60	i	i
Cc1ccc(C(=O)c2ccc([N+](=O)[O-])cc2)cc1C	i	i	i	i	i	i
Cn1[nH]c(=O)c2ccccc2c1=O	i	i	i	i	i	i
COc1ccc(-n2c(COc3ccc(C)cc3)nnc2SCC(N)=O)cc1	i	i	i	i	i	i
COc1ccccc1-c1cc(C(=O)NCCc2ccccc2)no1	3.7	i	i	i	i	i
COCCN(C(=O)CCC(=O)Nc1ccccn1)C(C(=O)NC1CCCC1)c1ccc(OC)cc1 (stereo not drawn)	nt	nt	i	nt	i	nt
CC(=O)CSc1nnc(-c2cnccn2)n1-c1ccccc1	i	i	i	i	i	i
CNc1oc(-c2ccc(OCc3ccccc3)cc2)nc1C#N	2.2	i	i	i	i	i
C#CCNc1nc(C)nc2c1nnn2Cc1ccccc1F	i	52	i	i	i	i
SMILES	CYP2C9 activ	CYP2C19 inhib	PostGolgi ctrl	CYP2C9 inhib	PostGolgi yeast	CYP2C19 act
Cc1cc(C(=O)Nc2c(F)cc(F)cc2Br)c(C)o1	i	i	i	i	i	i
CCc1ccc(C(=O)c2oc3nc(C)cc(C)c3c2N)cc1	nt	nt	i	nt	i	nt
Cn1c(NCc2cccc(Br)c2)nc2ccccc21	i	54	i	i	i	i
CC(Oc1ccc(Cl)cc1Cl)c1nc(-c2ccc(NC(=O)c3ccco3)cc2)no1 (stereo not drawn)	i	i	i	54	i	i
Cn1nnnc1SCC(=O)c1ccc(Br)s1	i	65	i	i	i	i
CC1CCCCC1NC(=O)c1cc2c(s1)CS(=O)(=O)C2 (stereo not drawn)	i	i	i	i	i	i
CC(C)(C)NS(=O)(=O)c1ccc2nc(NC(=O)Cc3cccs3)sc2c1	i	50	i	88	i	i
Cc1ccc(C(=O)c2cncc(Br)c2)cc1	i	i	i	i	i	i
CC(/C=N/NC(=O)c1cc(C(C)(C)C)[nH]n1)=C\c1ccccc1	i	i	i	60	i	i
Cc1ccc(C)c(N2CCN(CCCNC(=O)Cn3cc4c(n3)CCC(C)C4)CC2)c1 (stereo not drawn)	i	i	i	i	i	i
